# Data taken from PubChem BioAssay (NCATS).
# “And” between values parts separate entries of the source, which are not always exact repeats. Equal entries are not always repeated. Results filed as inconclusive are left out. Entries that show only a call come without a potency. The source made the active and inactive calls. Unless noted, the call rests on the fitted dose curve; in most records, active means well fitted curve in the direction sought with a large enough effect; inconclusive means small, poorly fitted or top-dose-only effect, or another doubt; inactive means no such curve, though single readings can be large; an effect the other way counts as inactive or inconclusive.
# Tests used:
# [1] = S16 Schwann cell viability assay (CellTiter-Glo assay) (AID 624031); further: nearly all actives have a fitted effect of over 70% in size; further: potency means the concentration at half of the fitted maximal effect
# Method in brief: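 Native S16 Schwann cells (rat), serum-containing medium, overnight attachment then 24 h drug exposure at 37 °C/5% CO2. CellTiter-Glo ATP signal; normalized to cell-free and vehicle wells.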
# [2] = S16 Schwann cell PMP22 intronic element beta-lactamase assay (AID 624044; calls by dose curve; further: nearly all actives have a fitted effect of over 15% in size)
# Method in brief: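 Rat S16 Schwann cells with beta-Lac driven by a PMP22 intronic element, compound-treated 24 h at 37 °C. LiveBLAzer FRET B/G read: 460 nm normalized to potassium clavulanate vs DMSO; 535 nm FRET as viability; concentration-effect curves classified.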
# [3] = target: Glutaminase kidney isoform, mitochondrial (Homo sapiens) (UniProt O94925); test: qHTS for Inhibitors of Glutaminase (GLS): LOPAC Validation (AID 624146);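 further: glutamate product detected by oxidase and peroxidase coupled Amplex red fluorescence gain; nearly all actives have a fitted effect of over 60% in size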
# Method in brief: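 Compounds were pin-transferred onto hKGA, after which L-glutamine (1 mM solution) and a detection mix of glutamate oxidase, HRP and Amplex Red were added. Initial and 30 min RT fluorescence reads were collected.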
# [4] = qHTS of Trypanosoma Brucei Inhibitors: LOPAC Validation (AID 624147)
# Method in brief: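 In this concentration-response screen, enzyme-free wells defined baseline while DMSO plates tracked drift. Each reaction combined TbPYK, substrate, compound and 130 uM ADP for 45 min at room temperature. Kinase-Glo Plus luminescence gave the signal.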
# [5] = qHTS of Nrf2 Activators: LOPAC Validation (AID 624149)
# Method in brief: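 ARE reporter activation measured in AREc32 firefly luciferase cells after 24 hr compound exposure; Steady-Glo luminescence.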
# [6] = HTS Assay for Allosteric Antagonists of the Human D2 Dopamine Receptor: Hit Validation in HTRF (AID 624455); further: potency means the concentration at half of the fitted maximal effect;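 further: stable D1 dopamine receptor cell line scored for blocking the D1 response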
# Method in brief: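 Signal from an HTRF read-out in D1-expressing stable cells gave hit activity as inhibition of the D1 response.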
# [7] = target: Glucagon-like peptide 1 receptor (Homo sapiens) (UniProt P43220); test: qHTS of GLP-1 Receptor Agonists: LOPAC Validation (AID 624148);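 further: luminescence from a luciferase reporter switched on by cAMP; higher luminescence signal means agonism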
# Method in brief: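 Agonism scored as increased luciferase luminescence driven by cAMP in HEK293 clones carrying GLP-1R. Cells settled 12 hours, received compound for 4-6 hr at 37 deg C, 5% CO2, and were read after 12 min detection reagent at RT.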
# [8] = qHTS assay for small molecule activators of the p53 signaling pathway (AID 651743; active means well fitted activation curve with a large enough effect in the signal ratio, not every such curve was filed as active; the % refers to the signal ratio; further: potency means the concentration at half of the fitted maximal effect); settings: HCT-116 p53RE-bla, beta-lactamase FRET ratio, 16 h; activation: stronger effect = higher value
# Method in brief: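 Screen for p53 pathway agonists uses stably transfected p53RE-bla HCT-116 cells, 4,000 per well, treated 16 h at 37 C with compounds in DMSO.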
# [9] = qHTS assay for small molecule activators of the nuclear factor-kappa B (NF-kB) signaling pathway (AID 651749; active means well fitted activation curve with a large enough effect in the signal ratio; the % refers to the signal ratio); settings: NF-kB-bla ME-180 cells, beta-lactamase FRET ratio, 16 h; stronger effect = higher value
# Method in brief: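 Stably transfected ME-180 line; NF-kB response element upstream of beta-lactamase. Treatment: compound or DMSO, 16 hr. Detection: fluorescent FRET substrate.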
# [10] = target: Tumor necrosis factor (Homo sapiens) (UniProt P01375); test: qHTS assay to identify small molecules that stimulate Tumor Necrosis Factor-alpha (TNF-alpha) secretion (AID 651757; active means well fitted curve in the direction sought with a large enough effect in the signal ratio; the % refers to the signal ratio)
# Method in brief: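 Secreted TNF-alpha from compound-treated THP-1 cells (17 hrs, 37 C) was quantified with a homogeneous time-resolved fluorescence antibody assay.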
# [11] = Cytotoxicity counterscreen for NFkB agonists and antagonists (AID 624476)
# [12] = qHTS Assay for Identification of Small Molecule Agonists for NFkB Signaling Pathway. (AID 624478);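 further: compounds tested together with TNF alpha at its EC50 of 10 pM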
# Method in brief: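 Cells carrying an NFkB response element-driven beta-lactamase gene are co-treated with compound and 10 pM TNF alpha for 5 h, and reporter activity is then read as 460 and 530 nm fluorescence.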
# [13] = qHTS Assay for Identification of Small Molecule Antagonists for NFkB Signaling Pathway. (AID 624479; calls by dose curve;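 further: pathway stimulated with TNF alpha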)
# [14] = Cell Proliferation Assay against the TMD8 Cell Line (AID 651645); settings: TMD8 DLBCL cell line proliferation/viability; at 46.1 µM (top of the series) unless noted;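 further: cells exposed to compound for 48 h before reading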
# Method in brief: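 Cell viability of the ABC DLBCL line TMD8 is measured by CellTiter-Glo luminescence following a 48-hour incubation with compound. Percent activity uses DMSO as 100% and 9.2 uM bortezomib (final) as 0%.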
# [15] = Cell Proliferation Assay against the HBL1 Cell Line (AID 651646); settings: HBL1 DLBCL cells; at 46.1 µM (top of the series) unless noted;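 further: cells exposed to compound for 48 h before reading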
# Method in brief: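 Luminescent ATP read-out (CellTiter-Glo) after 48 h compound exposure of HBL1 cells at 37 °C; percent activity was scaled between DMSO as 100% and 9.2 uM bortezomib (final) as 0%.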
# [16] = Cell Proliferation Assay against the TMD8 Cell Line (Caspase readout at 8 hrs) (AID 651713)
# Method in brief: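 Percent activity derived from Caspase-Glo signal, DMSO set to 0% and bortezomib (9.2 uM final) to 100%. TMD8 cells were exposed to compound for 8 h in RPMI with 5% FBS.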
# [17] = Cell Proliferation Assay against the TMD8 Cell Line (Caspase readout at 16 hrs) (AID 651712)
# Method in brief: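 Apoptotic response of TMD8 cells was judged from caspase 3/7 activation following a 16 hour compound incubation at 37 °C. Luminescent signal was converted to percent activity, with DMSO set as 0% and 9.2 uM final bortezomib as 100%.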
# Chain of Glucagon-like peptide 1 receptor (Homo sapiens) (P43220 whole entry, looked up): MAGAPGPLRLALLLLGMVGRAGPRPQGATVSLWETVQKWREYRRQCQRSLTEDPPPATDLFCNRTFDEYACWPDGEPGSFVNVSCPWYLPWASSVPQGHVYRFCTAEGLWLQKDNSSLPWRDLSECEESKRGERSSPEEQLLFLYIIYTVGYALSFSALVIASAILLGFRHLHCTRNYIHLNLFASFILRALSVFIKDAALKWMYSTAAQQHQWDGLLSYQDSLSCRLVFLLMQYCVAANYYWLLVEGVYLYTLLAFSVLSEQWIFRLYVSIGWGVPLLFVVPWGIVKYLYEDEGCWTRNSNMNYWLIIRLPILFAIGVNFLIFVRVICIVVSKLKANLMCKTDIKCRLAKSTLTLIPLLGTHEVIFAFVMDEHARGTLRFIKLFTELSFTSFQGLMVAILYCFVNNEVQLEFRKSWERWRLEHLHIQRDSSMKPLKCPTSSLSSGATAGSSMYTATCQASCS
# Chain of Glutaminase kidney isoform, mitochondrial (Homo sapiens) (O94925 whole entry, looked up, canonical isoform): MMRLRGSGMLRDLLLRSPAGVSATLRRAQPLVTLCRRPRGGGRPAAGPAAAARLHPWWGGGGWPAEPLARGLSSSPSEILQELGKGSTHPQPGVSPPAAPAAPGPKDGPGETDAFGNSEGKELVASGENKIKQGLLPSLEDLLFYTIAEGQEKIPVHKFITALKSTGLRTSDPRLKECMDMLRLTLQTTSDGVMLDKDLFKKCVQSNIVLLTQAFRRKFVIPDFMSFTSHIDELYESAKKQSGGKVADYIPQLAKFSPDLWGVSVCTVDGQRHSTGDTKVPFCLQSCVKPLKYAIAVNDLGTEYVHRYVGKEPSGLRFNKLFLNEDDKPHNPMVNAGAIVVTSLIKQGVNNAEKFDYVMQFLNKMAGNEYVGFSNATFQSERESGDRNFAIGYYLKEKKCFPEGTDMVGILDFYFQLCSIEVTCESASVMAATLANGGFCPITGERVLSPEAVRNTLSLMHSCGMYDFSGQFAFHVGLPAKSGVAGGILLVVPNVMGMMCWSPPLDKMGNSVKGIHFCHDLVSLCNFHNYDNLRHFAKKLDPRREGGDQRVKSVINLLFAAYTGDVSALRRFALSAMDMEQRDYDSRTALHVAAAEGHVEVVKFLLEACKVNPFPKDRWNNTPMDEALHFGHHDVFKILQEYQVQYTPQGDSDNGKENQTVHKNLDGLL
# Chain of Tumor necrosis factor (Homo sapiens) (P01375 whole entry, looked up): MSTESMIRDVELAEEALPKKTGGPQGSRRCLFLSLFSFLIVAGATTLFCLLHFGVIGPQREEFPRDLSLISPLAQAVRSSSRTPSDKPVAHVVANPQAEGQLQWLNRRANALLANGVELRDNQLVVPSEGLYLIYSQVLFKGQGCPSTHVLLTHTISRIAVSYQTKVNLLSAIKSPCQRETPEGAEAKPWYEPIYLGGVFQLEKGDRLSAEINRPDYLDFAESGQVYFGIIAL
smiles,measurement,setting,value
NC[C@H](O)c1ccc(O)c(O)c1,Potency,[1],inactive
same,outcome,[2],inactive
same,outcome,[3],inactive
same,outcome,[4],inactive
same,outcome,[5],inactive
same,Potency,[6],0.291 µM (active)
NC(=O)c1cnccn1,Potency,[1],inactive
same,outcome,[3],inactive
same,outcome,[4],inactive
same,outcome,[7],inactive
same,outcome,[5],inactive
same,Potency,[6],inactive
same,activation,[8],0.545% (inactive) and -2.21% (inactive)
same,activation,[9],-0.539% (inactive) and -2.05% (inactive)
same,outcome,[10],inactive
CC(C[N+](C)(C)C)OC(N)=O (stereo not drawn),Potency,[1],inactive
same,outcome,[3],inactive
same,outcome,[4],inactive
same,outcome,[7],inactive
same,outcome,[5],inactive
same,Potency,[6],inactive
COc1ccc2nc(S(=O)Cc3ncc(C)c(OC)c3C)[nH]c2c1 (stereo not drawn),Potency,[1],inactive
same,outcome,[2],inactive
same,Potency,[11],inactive
same,outcome,[12],inactive
same,Potency,[13],inactive
same,viability (% of control),[14],52.2%
same,"viability, percent of control",[15],89.4%
same,Potency,[16],inactive
same,activation,[9],-0.714% (inactive)
Clc1cccc(Cl)c1NC1=NCCN1,Potency,[1],inactive
same,outcome,[3],inactive
same,outcome,[4],inactive
same,outcome,[7],inactive
same,outcome,[5],inactive
same,Potency,[6],inactive
Cc1oncc1C(=O)Nc1ccc(C(F)(F)F)cc1,Potency,[1],inactive
same,outcome,[3],inactive
same,outcome,[4],inactive
same,outcome,[7],inactive
same,outcome,[5],inactive
same,Potency,[6],inactive
same,Potency,[11],inactive
same,outcome,[12],inactive
same,Potency,[13],inactive
same,viability (% of control),[14],54%
same,"viability, percent of control",[15],84%
same,Potency,[16],inactive
Cc1ccccc1C(OCCN(C)C)c1ccccc1 (stereo not drawn),Potency,[1],inactive
same,outcome,[3],inactive
same,outcome,[4],inactive
same,outcome,[7],inactive
same,outcome,[5],inactive
same,Potency,[6],inactive
same,activation,[8],-4.64% (inactive)
same,activation,[9],2.9% (inactive)
N[C@@H]1CONC1=O,Potency,[1],inactive
same,outcome,[2],inactive
same,outcome,[3],inactive
same,outcome,[4],inactive
same,outcome,[7],inactive
same,outcome,[5],inactive
same,Potency,[6],inactive
NC(N)=NC(=O)c1nc(Cl)c(N)nc1N,Potency,[1],inactive
same,outcome,[3],inactive
same,outcome,[4],inactive
same,outcome,[7],inactive
same,outcome,[5],inactive
same,Potency,[6],inactive
same,activation,[8],-2.4% (inactive)
same,activation,[9],-0.363% (inactive)
same,outcome,[10],inactive
Nc1nc2c(ncn2COCCO)c(=O)[nH]1,Potency,[1],inactive
same,outcome,[3],inactive
same,outcome,[4],inactive
same,outcome,[7],inactive
same,outcome,[5],inactive
same,Potency,[6],inactive
Cc1ccc(N(CC2=NCCN2)c2cccc(O)c2)cc1,Potency,[1],inactive
same,outcome,[2],inactive
same,outcome,[4],inactive
same,outcome,[7],inactive
same,outcome,[5],inactive
same,Potency,[6],inactive
Cc1cn[nH]c1,Potency,[1],inactive
same,outcome,[3],inactive
same,outcome,[4],inactive
same,outcome,[7],inactive
same,outcome,[5],inactive
same,Potency,[6],inactive
Nc1nc2ccc(OC(F)(F)F)cc2s1,Potency,[1],inactive
same,outcome,[3],inactive
same,outcome,[4],inactive
same,outcome,[7],inactive
same,outcome,[5],inactive
same,Potency,[6],inactive
same,Potency,[11],inactive
same,outcome,[12],inactive
same,Potency,[13],inactive
same,"viability, percent of control",[15],50.6%
same,Potency,[16],inactive
CN1CCN(CCCN2c3ccccc3Sc3ccc(C(F)(F)F)cc32)CC1,Potency,[1],22.8 µM (active)
same,outcome,[3],inactive
same,outcome,[4],inactive
same,outcome,[7],inactive
same,outcome,[5],inactive
same,Potency,[6],inactive
Cc1c(C)c2c(c(C)c1O)CCC(C)(COc1ccc(CC3SC(=O)NC3=O)cc1)O2 (stereo not drawn),Potency,[1],inactive
same,outcome,[2],inactive
same,outcome,[12],inactive
same,viability (% of control),[14],71.7%
same,"viability, percent of control",[15],81.5%
same,Potency,[16],inactive
same,activation,[9],-3.91% (inactive)
N=c1nc(N2CCCCC2)cc(N)n1O,Potency,[1],inactive
same,outcome,[2],inactive
same,outcome,[3],inactive
same,outcome,[4],inactive
same,outcome,[7],inactive
same,outcome,[5],inactive
same,Potency,[6],inactive
O=C1CCc2cc(OCCCCc3nnnn3C3CCCCC3)ccc2N1,Potency,[1],inactive
same,outcome,[3],inactive
same,outcome,[4],inactive
same,outcome,[7],inactive
same,outcome,[5],inactive
same,Potency,[6],inactive
CCOC(=O)N1CCC(=C2c3ccc(Cl)cc3CCc3cccnc32)CC1,Potency,[1],inactive
same,outcome,[2],inactive
same,outcome,[4],inactive
same,outcome,[7],inactive
same,outcome,[5],inactive
same,Potency,[6],inactive
CC(C)C[C@H](NC(=O)[C@@H](O)[C@H](N)Cc1ccccc1)C(=O)O,Potency,[1],inactive
same,outcome,[2],inactive
same,outcome,[3],inactive
same,outcome,[4],inactive
same,outcome,[7],inactive
same,outcome,[5],inactive
same,Potency,[6],inactive
same,Potency,[11],inactive
same,outcome,[12],inactive
same,Potency,[13],inactive
same,viability (% of control),[14],89.3%
same,"viability, percent of control",[15],106%
same,Potency,[17],inactive
same,Potency,[16],inactive
CC(c1cc2ccccc2s1)N(O)C(N)=O (stereo not drawn),Potency,[1],inactive
same,outcome,[2],inactive
same,Potency,[11],inactive
same,outcome,[12],inactive
same,Potency,[13],inactive
same,viability (% of control),[14],92.3% [at 92.2 µM]
same,"viability, percent of control",[15],96.2% [at 92.2 µM]
same,Potency,[17],inactive
same,Potency,[16],inactive
Cn1cnc([N+](=O)[O-])c1Sc1ncnc2nc[nH]c12,Potency,[1],inactive
same,outcome,[3],inactive
same,outcome,[4],inactive
same,outcome,[7],inactive
same,outcome,[5],inactive
same,Potency,[6],inactive
same,Potency,[8],25.1 µM (active) and 28.2 µM (active)
same,activation,[9],-1.21% (inactive) and -0.92% (inactive)
NCCc1ccc(O)c(O)c1,Potency,[1],inactive
same,outcome,[2],inactive
same,outcome,[3],inactive
same,outcome,[4],inactive
same,outcome,[5],inactive
O=C1CCC(N2C(=O)c3ccccc3C2=O)C(=O)N1 (stereo not drawn),Potency,[1],inactive
same,outcome,[2],inactive
same,outcome,[3],inactive
same,outcome,[4],inactive
same,outcome,[7],inactive
same,outcome,[5],inactive
same,Potency,[6],inactive
same,activation,[8],-2.08% (inactive)
same,activation,[9],-0.119% (inactive)
